In the library only some 6.6% were active in any assay of this set; here they are far more common.
RGS4 inh: human RGS4 inhibition | 390,000 tested, 0.039% active | Potency, µM (series often up to 114 µM), without a hit: at the highest dose activity change, negative = inhibition, most hits filed as inhibitors | Transcreener GDP fluorescence polarization, RGS4-accelerated GTP hydrolysis | P49798 | AID 504845; note: % is set by controls: 0 for no effect and ±100 for the full control effect; nearly all actives have a fitted effect of over 75% in size
Target sequence (P49798 whole entry, looked up): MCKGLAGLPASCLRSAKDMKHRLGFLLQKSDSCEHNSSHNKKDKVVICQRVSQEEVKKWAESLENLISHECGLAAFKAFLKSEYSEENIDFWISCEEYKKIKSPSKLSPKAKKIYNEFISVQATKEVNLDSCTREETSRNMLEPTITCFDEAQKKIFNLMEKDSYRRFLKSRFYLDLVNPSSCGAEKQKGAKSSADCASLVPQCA
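MLSMR compounds (23 nl, pin-transferred) preincubated 10 min at room temperature with a 500nM (2x) first reagent, then RGS4 at 900nM (2x) plus Transcreener GDP mix added; fluorescence polarization (620/688 nm) read before and after 90 min at 30 °C.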
KB-3-1 cytotox: KB-3-1 parental cell cytotoxicity | KB-3-1 viability, CellTiter-Glo ATP luminescence, 72 h | Potency, µM (titrated, usually from 46.1 µM), usual class: cytotoxic | 400,000 tested, 1.4% active; note: % is set by controls: 0 for no effect and ±100 for the full control effect; nearly all actives have a fitted effect of over 60% in size
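Cytotoxicity measured as CellTiter-Glo luminescence after 72 h at 37 C. Compound titrations were pinned onto drug-naive KB-3-1 parental adenocarcinoma cells grown in DMEM with 10% FBS, and normalized data fitted to concentration-response curves.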
KB-V1 cytotox: KB-V1 MDR subline cytotoxicity | AID 1347076 | 400,000 tested, 3.4% active | KB-V1 MDR cells viability, CellTiter-Glo, 72 h | Potency, µM (highest dose often 46.1 µM), actives largely listed as cytotoxic; note: % is set by controls: 0 for no effect and ±100 for the full control effect; nearly all actives have a fitted effect of over 60% in size
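KB-V1 cells (P-gp-expressing MDR subline of KB-3-1) in phenol-red-free DMEM with 10% FBS were exposed to library compounds over a concentration series for 72 h at 37 degrees C. Viability read by CellTiter-Glo luminescence; concentration-effect curves fitted after normalization.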
TSG101-PTAP inh: blocks PTAP/TSG101 interaction to inhibit HIV-1 budding; Q99816; Fluorescence polarization, FITC-PTAP peptide / Tsg101 binding; Potency, µM (highest dose often 115 µM), for the others: at the top dose activity change, negative = inhibition, most hits filed as inhibitors; 340,000 tested, under 10 active; AID 493005; active = well fitted inhibition curve with a large enough effect in the main read-out, with a control signal flat, not every such curve was filed as active; inconclusive = small, poorly fitted or top-dose-only effect, or effect the other way, or a change in a side signal; inactive = no such curve, though single readings can be large or run the other way; note: % of control where 0% means no effect
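Compounds were pin-transferred onto Tsg101 binding domain (10 uM final) in HEPES pH 7.5 buffer, then FITC-PTAP peptide was added at 50 nM final. After 20 min at RT, polarization reported peptide displacement across a qHTS concentration series.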
SW480 rerep: inducers of DNA re-replication in SW480 colon cancer cells. SW480 DNA re-replication, Hoechst DNA content imaging, 48 h. Potency, µM (top dose mostly 46.1 µM), inactives show at the top dose re-replication activation, usual class: activators. 340,000 tested, 1.8% active; note: % of control where 0% means no effect; nearly all actives have a fitted effect of over 55% in size
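First, 250 cells per well were seeded. Next, compound or vehicle (23 nL) was pinned in, plates sat 48 hr at 37 C. Finally Hoechst was added for 40 min before fluorescence scanning.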
MCF10A rereplic: DNA re-replication induction in MCF 10a cells | Potency, µM (highest dose often 46.1 µM), for inactives: at the top dose activity, positive = re-replication, most hits filed as activators | 350,000 tested, 2.9% active | AID 624296 | MCF 10A DNA re-replication, Hoechst nuclear intensity, 48 h; note: % of control where 0% means no effect; nearly all actives have a fitted effect of over 50% in size
Numbers without * were called inactive; i = inactive; ? = inconclusive; nt = no result given; [ ] = remark or other dose. Unless noted, calls come from the whole dose curve; as a rule, active = well fitted curve in the direction sought with a large enough effect; inconclusive = small, poorly fitted or top-dose-only effect, or another doubt; inactive = no such curve, though single readings can be large; an effect the other way counts as inactive or inconclusive. Potency is the fitted concentration of half-maximal effect.

SMILES | RGS4 inh | KB-3-1 cytotox | KB-V1 cytotox | TSG101-PTAP inh | SW480 rerep | MCF10A rereplic
COc1ccc(NC(=O)CSc2nnc(-c3ccccc3Cl)n2Cc2ccco2)c(OC)c1 | -50% | i | i | -8% | 15% | 4%
COc1ccc(/C=C/C(=O)c2nc3ccccc3n2CC(=O)c2ccc(OC)cc2)cc1 | -31% | i | 23µM* | 0% | 16% | 2%
Cc1ccc(C(=O)N2CCN(Cc3nc4sc5c(c4c(=O)[nH]3)CCCC5)CC2)cc1 | -11% | ? | 16µM* | -3% | -4% | 0%
Cc1ccc(NC(=O)c2c(C)oc3ccc(O)c(CN4CCCCCC4)c23)c(C)c1 | -8% | nt | nt | nt | nt | nt
Cc1ccccc1C(=O)Nc1ccc(OCc2cc(=O)n3cccc(C)c3n2)cc1 | 17% | i | i | nt | nt | nt
O=C(O)c1ccc(Cl)c(S(=O)(=O)N(Cc2ccccc2)c2ccccc2Cl)c1 | 17% | ? | ? | -3% | 1% | 8.2µM*
CCC(C)(C)c1ccc(Oc2cccc(C(=O)O)c2)cc1 | -26% | i | i | -6% | -4% | ?
c1ccc2sc(Nc3nc4cc5c(cc4s3)OCO5)nc2c1 | -17% | i | i | -1% | ? | 18µM*
COc1ccc(C2CC(=O)Oc3cc(C)c(Cl)c(C)c32)cc1 (configuration not stated) | 4% | i | i | -2% | -1% | 18µM*
CC(C)(C)OC(=O)N1CCC(c2c(C(=O)NCc3ccco3)cnn2-c2ccc(F)cc2)CC1 | 19% | i | i | nt | nt | nt
CCCC1=Nc2cc(C(=O)NCCCOCC)ccc2Sc2ccccc21 | -24% | 0.52µM* | 1µM* | -1% | ? | ?
CC(C)CCNC(=O)CN(C(=O)Cn1nnc(-c2ccccc2F)n1)c1cccc2c1CCCC2 | 25% | i | i | 0% | -8% | -1%
CC(C)(C)c1nnc(NS(=O)(=O)c2cc(Cl)ccc2Cl)s1 | 6% | i | i | -4% | 19% | ?
C[n+]1c(-c2ccccc2)cc2c(=Cc3ccccc3)c3ccccc3n21 | ? | ? | ? | -8% | ? | 21µM*
C/C(=N\Nc1ccc([N+](=O)[O-])cc1)c1ccc(-n2nncc2C)cc1 | 0% | i | ? | ? | ? | ?
O=C(Nc1ccccc1)NC1CCCc2ccccc21 (configuration not stated) | 24% | i | i | 0% | 1.2µM* | -2%
COc1ccc(/C(C)=N/Nc2ncc(Cl)cc2Cl)c(O)c1 | -26% | i | ? | -1% | ? | 16µM*
Cc1ccc(NN2C(=O)C=CC2=O)cc1 | -5% | i | i | -1% | -3% | -4%
COc1ccc(CN2CCCC(N3CCN(c4cccc(Cl)c4)CC3)C2)cc1OC (configuration not stated) | -4% | i | i | -3% | -5% | -1%
COc1cccc2sc(Nc3nc(-c4cc5ccccc5oc4=O)cs3)nc12 | ? | ? | 8.2µM* | 3% | 5.2µM* | 1.3µM*
CC1(C(=O)NCc2ccccc2Br)CCN1Cc1ccc2ccccc2c1 (configuration not stated) | nt | i | i | nt | nt | nt
Cc1ccc(Cn2c(=O)n(CCCCC(=O)NCCc3ccc(Cl)cc3)c(=O)c3ccccc32)cc1 | 5% | i | i | nt | nt | nt
Cc1cc(C)c2c(=O)n(CC(=O)NC3CCCC3)sc2n1 | -50% | ? | i | -2% | 26% | 21µM*
Cc1cc(C)c(C#N)c(N2CCOCC2)n1 | 11% | i | ? | -5% | 0% | -1%
O=C(O)COc1ccc(NC(=O)c2ccc3c(c2)C(=O)N(C2CCCCC2)C3=O)cc1 | 35% | i | i | 1% | -3% | -1%
CC(C)(C)CC(C)(C)c1ccc(OCCO)cc1 | nt | nt | nt | nt | 7% | 8%
CC(=O)c1cccc(NC(=O)NN2CCN(C)CC2)c1 | 11% | i | i | 0% | 5.8µM* | 0%
COc1ccc(N(CC(=O)NCCc2ccccc2)S(=O)(=O)c2ccccc2)c(OC)c1 | -12% | i | i | nt | nt | nt

Screens as filed in PubChem BioAssay.
